# From PubChem BioAssay (Tox21)
# Records with an inconclusive call do not appear. Where a call stands in place of a potency, no number is given. Calls of active or inactive are those of the source. Unless noted, the call rests on the fitted dose curve; in most records, active means well fitted curve in the direction sought with a large enough effect in the repeat runs; inconclusive means weak or mixed curves; inactive means no such curve, though single readings can be large; an effect the other way counts as inactive or inconclusive. Non-standard residues stand in square brackets, D forms with d. Residues, ends and D or L forms follow the SMILES beside them. pGlu = O=C1CC[C@@H](C(=O)O)N1; Thz = O=C(O)[C@@H]1CSCN1
# Tests used:
# [1] = qHTS assay to identify small molecule antagonists of the glucocorticoid receptor (GR) signaling pathway - cell viability counter screen (AID 720693); further: nearly all actives have a fitted effect of over 55% in size; further: potency means the concentration at half of the fitted maximal effect
# [2] = qHTS assay for identifying genotoxic compounds that show differential cytotoxicity against isogenic chicken DT40 cell lines with known DNA damage response pathways - wild type cell line (AID 743012); further: nearly all actives have a fitted effect of over 60% in size; further: potency means the concentration at half of the fitted maximal effect
# How it was run: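 Wild type DT40, 300 cells/well, ~0.5 h settle at 37 C/5% CO2; compounds in DMSO added by pintool; 40 h at 37 C/5% CO2; CellTiter-Glo, 30 min RT; luminescence.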
# [3] = qHTS assay for identifying genotoxic compounds that show differential cytotoxicity against isogenic chicken DT40 cell lines with known DNA damage response pathways - Rev3 mutant cell line (AID 743014); further: nearly all actives have a fitted effect of over 55% in size; further: potency means the concentration at half of the fitted maximal effect
# [4] = qHTS assay for identifying genotoxic compounds that show differential cytotoxicity against isogenic chicken DT40 cell lines with known DNA damage response pathways - Rad54/Ku70 mutant cell line (AID 743015); further: nearly all actives have a fitted effect of over 60% in size; further: potency means the concentration at half of the fitted maximal effect
# [5] = qHTS assay to identify small molecule antagonists of the androgen receptor (AR) signaling pathway - cell viability counter screen (AID 743033; further: nearly all actives have a fitted effect of over 45% in size; further: potency means the concentration at half of the fitted maximal effect)
# [6] = biological target: Androgen receptor (Homo sapiens) (UniProt P10275); assay: qHTS assay to identify small molecule antagonists of the androgen receptor (AR) signaling pathway (AID 743035; active means well fitted inhibition curve with a large enough effect in the signal ratio in the repeat runs, not every such curve was filed as active; the % refers to the signal ratio; further: potency means the concentration at half of the fitted maximal effect)
# How it was run: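 Fluorescence from a beta-lactamase FRET substrate (LiveBLAzer B/G, 2 h, room temperature) measured inhibition of R1881-stimulated signaling in GeneBLAzer AR-UAS-bla HEK293 cells exposed to compound for 16 h at 37C.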
# [7] = biological target: Androgen receptor (Homo sapiens) (UniProt P10275); assay: qHTS assay to identify small molecule agonists of the androgen receptor (AR) signaling pathway using the MDA cell line (AID 743040; further: nearly all actives have a fitted effect of over 20% in size; further: potency means the concentration at half of the fitted maximal effect)
# How it was run: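 MDA-kb2 breast carcinoma cells stably carrying an MMTV-driven luciferase reporter (AR- and GR-responsive) were seeded and held 5 h at 37C, 0% CO2, then exposed to compounds in DMSO for 16 h. Luminescence was read 30 min after ONE-Glo addition.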
# [8] = qHTS assay to identify small molecule antagonists of the androgen receptor (AR) signaling pathway using the MDA cell line - cell viability counter screen (AID 743041; further: nearly all actives have a fitted effect of over 45% in size; further: potency means the concentration at half of the fitted maximal effect)
# How it was run: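 MDA-kb2 AR-luc human breast carcinoma cells (MMTV-luciferase, AR/GR responsive) were treated with compounds plus R1881 agonist for 16 h at 37 °C. Viability was read as CellTiter-Fluor fluorescence in the same wells as the reporter assay.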
# [9] = biological target: Androgen receptor (Homo sapiens) (UniProt P10275); assay: qHTS assay to identify small molecule antagonists of the androgen receptor (AR) signaling pathway using the MDA cell line (AID 743042; further: nearly all actives have a fitted effect of over 55% in size; further: potency means the concentration at half of the fitted maximal effect)
# How it was run: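 MDA-kb2 cells (human breast carcinoma, stably carrying an MMTV-luciferase reporter responsive to AR and GR) were plated at 3,000 cells/well and preincubated 5 hr at 37C, then given compound plus R1881 agonist for 16 h. ONE-Glo luminescence was read.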
# [10] = biological target: Androgen receptor (Homo sapiens) (UniProt P10275); assay: qHTS assay to identify small molecule agonists of the androgen receptor (AR) signaling pathway (AID 743036; active means well fitted activation curve with a large enough effect in the signal ratio in the repeat runs, with a control signal flat, not every such curve was filed as active; the % refers to the signal ratio)
# How it was run: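 AR-UAS-bla HEK293 cells, plated 4 h before dosing, were treated with compound for 16 h at 37C. beta-Lactamase reporter read after 2 h with LiveBLAzer B/G FRET substrate at room temperature.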
# Androgen receptor (Homo sapiens), sequence (P10275 whole entry, looked up): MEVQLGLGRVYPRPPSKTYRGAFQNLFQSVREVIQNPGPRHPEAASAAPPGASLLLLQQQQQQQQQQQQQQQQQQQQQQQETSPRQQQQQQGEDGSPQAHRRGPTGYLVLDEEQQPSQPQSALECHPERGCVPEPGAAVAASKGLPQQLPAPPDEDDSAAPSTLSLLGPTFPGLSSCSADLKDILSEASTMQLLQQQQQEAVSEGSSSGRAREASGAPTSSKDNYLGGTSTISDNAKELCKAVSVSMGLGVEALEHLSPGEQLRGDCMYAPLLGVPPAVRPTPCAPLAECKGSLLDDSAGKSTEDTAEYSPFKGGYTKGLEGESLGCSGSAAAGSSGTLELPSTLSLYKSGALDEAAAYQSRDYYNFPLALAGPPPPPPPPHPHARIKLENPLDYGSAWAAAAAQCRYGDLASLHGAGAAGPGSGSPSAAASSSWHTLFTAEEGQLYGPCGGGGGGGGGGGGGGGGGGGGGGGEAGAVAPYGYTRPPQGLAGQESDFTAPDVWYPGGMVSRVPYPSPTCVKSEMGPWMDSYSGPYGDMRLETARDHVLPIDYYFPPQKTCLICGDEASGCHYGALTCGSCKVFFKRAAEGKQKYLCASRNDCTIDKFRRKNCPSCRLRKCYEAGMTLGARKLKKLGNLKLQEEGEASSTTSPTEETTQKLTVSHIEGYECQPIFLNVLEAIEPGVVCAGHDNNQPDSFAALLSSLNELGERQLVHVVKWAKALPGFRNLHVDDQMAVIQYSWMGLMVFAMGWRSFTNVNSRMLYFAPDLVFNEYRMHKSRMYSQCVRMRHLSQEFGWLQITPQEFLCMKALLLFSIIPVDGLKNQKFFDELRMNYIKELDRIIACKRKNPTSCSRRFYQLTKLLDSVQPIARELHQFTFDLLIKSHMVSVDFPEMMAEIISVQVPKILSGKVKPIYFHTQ
SMILES,Potency [1],Potency [2],Potency [3],Potency [4],Potency [5],Potency [6],Potency [7],Potency [8],Potency [9],Potency [10]
CC[N+](C)(C)Cc1ccccc1Br,inactive,inactive,inactive,inactive,inactive,inactive,inactive,inactive,inactive,–
CC[C@]1(O)CC2CN(CCc3c([nH]c4ccccc34)[C@@](C(=O)OC)(c3cc4c(cc3OC)N(C)[C@H]3[C@@](O)(C(N)=O)[C@H](O)[C@]5(CC)C=CCN6CC[C@]43[C@@H]65)C2)C1 (stereo not given in full),inactive,0.0473 µM (active),0.0531 µM (active),0.0596 µM (active),inactive,0.213 µM (active),inactive,inactive,inactive,–
C[N+]1(C)CCN(CC(O)(c2ccccc2)C2CCCCC2)CC1 (stereo not given),inactive,inactive,inactive,inactive,inactive,inactive,inactive,inactive,inactive,inactive
CN1c2c(nc(N)[nH]c2=O)NCC1CNc1ccc(C(=O)NC(CCC(=O)O)C(=O)O)cc1 (stereo not given),inactive,inactive,inactive,inactive,inactive,inactive,inactive,inactive,inactive,–
CC1(C)S[C@@H]2[C@H](NC(=O)[C@H](NC(=O)N3CCN(S(C)(=O)=O)C3=O)c3ccccc3)C(=O)N2[C@H]1C(=O)O,inactive,inactive,inactive,inactive,inactive,inactive,29.8 µM (active),inactive,inactive,–
CCN(CC)c1ccc(C(=C2C=CC(=[N+](CC)CC)C=C2)c2ccccc2)cc1,1.51 µM (active),0.0944 µM (active),0.106 µM (active),0.106 µM (active),2.39 µM (active),–,inactive,2.66 µM (active),0.473 µM (active),–
Oc1cc(O)cc(O)c1,inactive,inactive,inactive,inactive,inactive,inactive,inactive,inactive,inactive,–
CC(C)(C)c1ccc(CN2CCN(C(c3ccccc3)c3ccc(Cl)cc3)CC2)cc1 (stereo not given),inactive,5.31 µM (active),4.22 µM (active),8.41 µM (active),inactive,–,inactive,inactive,inactive,inactive
CC(=O)O[C@H]1C(=O)[C@@]2(C)[C@H]([C@H](OC(=O)c3ccccc3)[C@]3(O)C[C@H](OC(=O)[C@H](O)[C@@H](NC(=O)c4ccccc4)c4ccccc4)C(C)=C1C3(C)C)[C@]1(OC(C)=O)CO[C@@H]1C[C@@H]2O,inactive,0.0106 µM (active),0.0094 µM (active),0.0133 µM (active),0.952 µM (active),0.0169 µM (active),inactive,inactive,inactive,–
CCC(=O)OCC(=O)[C@@]1(OC(=O)CC)[C@@H](C)C[C@H]2[C@@H]3CCC4=CC(=O)C=C[C@]4(C)[C@@]3(Cl)[C@@H](O)C[C@@]21C,inactive,13.3 µM (active),15 µM (active),13.3 µM (active),inactive,–,0.0094 µM (active),inactive,inactive,–
CC(=O)Nc1ccc(OC(=O)c2ccccc2O)cc1,inactive,inactive,inactive,inactive,inactive,inactive,inactive,inactive,inactive,–
COc1cc(Br)c(C[N+]2(CCOCCC3CCC4CC3C4(C)C)CCOCC2)cc1OC (stereo not given),inactive,1.5 µM (active),2.66 µM (active),2.66 µM (active),inactive,–,inactive,inactive,–,–
CCCCCCCCCCCCCC[n+]1ccc(C)cc1,21.3 µM (active),0.188 µM (active),0.335 µM (active),0.266 µM (active),6.01 µM (active),9.52 µM (active),inactive,–,5.96 µM (active),inactive
C[N@+]12CCCC[C@@H]1CCC(=C(c1cccs1)c1cccs1)C2,inactive,5.96 µM (active),10.6 µM (active),8.41 µM (active),inactive,inactive,–,26.6 µM (active),18.8 µM (active),–
O=C1/C(=C\c2cccs2)CCC/C1=C\c1cccs1,inactive,23.7 µM (active),26.6 µM (active),29.8 µM (active),inactive,–,inactive,inactive,inactive,–
OC(CN1CCCCC1)c1cc(-c2ccccc2)on1 (stereo not given),inactive,inactive,inactive,inactive,inactive,inactive,–,inactive,inactive,–
O=P(O)(O)OC(Cn1cncn1)(Cn1cncn1)c1ccc(F)cc1F,inactive,inactive,inactive,inactive,inactive,inactive,inactive,inactive,inactive,–
CO[C@H]1C[C@@H]2CC[C@@H](C)[C@@](O)(O2)C(=O)C(=O)N2CCCC[C@H]2C(=O)O[C@H]([C@H](C)C[C@@H]2CC[C@@H](OCCO)[C@H](OC)C2)CC(=O)[C@H](C)/C=C(\C)[C@@H](O)[C@@H](OC)C(=O)[C@H](C)C[C@H](C)/C=C/C=C/C=C/1C,23.9 µM (active),0.0094 µM (active),0.0075 µM (active),0.0168 µM (active),inactive,–,inactive,–,23.7 µM (active),–
CS(=O)(=O)Nc1cc2occ(NC=O)c(=O)c2cc1Oc1ccccc1,inactive,inactive,inactive,inactive,inactive,–,inactive,inactive,inactive,–

SMILES,Potency [1],Potency [2],Potency [3],Potency [4],Potency [5],Potency [6],Potency [7],Potency [8],Potency [9],Potency [10]
NC(=O)c1ccc[n+]([C@@H]2O[C@H](COP(=O)([O-])OP(=O)(O)OC[C@H]3O[C@@H](n4cnc5c(N)ncnc54)[C@H](O)[C@@H]3O)[C@@H](O)[C@H]2O)c1,inactive,inactive,inactive,inactive,inactive,–,inactive,inactive,inactive,inactive
OCC(O)COc1ccc(Cl)cc1 (stereo not given),inactive,inactive,inactive,inactive,inactive,inactive,inactive,inactive,inactive,inactive
CN=C1C=CC(=C(c2ccc(N(C)C)cc2)c2ccc(N(C)C)cc2)C=C1,7.56 µM (active),0.531 µM (active),1.06 µM (active),0.75 µM (active),0.535 µM (active),–,inactive,7.5 µM (active),3.76 µM (active),–
O=C(NOC[C@H](O)CO)c1ccc(F)c(F)c1Nc1ccc(I)cc1F,inactive,inactive,inactive,inactive,inactive,–,inactive,inactive,–,–
CCCOc1cc(N)ccc1C(=O)OCCN(CC)CC,inactive,inactive,inactive,inactive,inactive,inactive,inactive,inactive,inactive,inactive
O=C1c2ccccc2C(=O)C1c1ccc(Cl)cc1,inactive,inactive,inactive,inactive,inactive,–,inactive,–,inactive,–
CC1=C[C@H](O)CC(C)(C)[C@H]1/C=C/C(C)=C/C=C/C(C)=C/C=C/C=C(C)/C=C/C=C(C)/C=C/C1=C(C)C[C@@H](O)CC1(C)C,inactive,11.9 µM (active),18.8 µM (active),21.1 µM (active),inactive,–,inactive,inactive,–,inactive
NCCCC[C@H](N)C(=O)O,inactive,inactive,inactive,inactive,inactive,inactive,inactive,inactive,inactive,inactive
Cc1cc2nc3c(=O)[nH]c(=O)nc-3n(C[C@H](O)[C@H](O)[C@H](O)COP(=O)(O)OP(=O)(O)OC[C@H]3O[C@@H](n4cnc5c(N)ncnc54)[C@H](O)[C@@H]3O)c2cc1C,inactive,inactive,inactive,inactive,inactive,–,inactive,–,inactive,–
CN[C@H]1CCc2cc(OC)c(OC)c(OC)c2-c2ccc(OC)c(=O)cc21,inactive,0.0473 µM (active),0.0531 µM (active),0.0531 µM (active),inactive,0.0601 µM (active),inactive,inactive,inactive,–
CCCCCCOc1ccc(C(=N)N(CCCC)CCCC)c2ccccc12,13.4 µM (active),3.76 µM (active),5.31 µM (active),5.96 µM (active),15.1 µM (active),–,inactive,18.8 µM (active),16.8 µM (active),–
CN1CCN(CCC=C2c3ccccc3Sc3ccc(S(=O)(=O)N(C)C)cc32)CC1,inactive,10.6 µM (active),13.3 µM (active),16.8 µM (active),23.9 µM (active),–,inactive,inactive,–,–
CC(=O)O[C@H]1C[C@@]2(C)[C@@H](C[C@@H](O)[C@H]3[C@@]4(C)CC[C@@H](O)[C@@H](C)[C@@H]4CC[C@@]32C)/C1=C(\CCC=C(C)C)C(=O)O,inactive,inactive,inactive,inactive,inactive,inactive,inactive,–,inactive,inactive
Clc1ccc(COC(Cn2ccnc2)c2ccc(Cl)cc2Cl)c(Cl)c1 (stereo not given),inactive,10.1 µM (active),11.4 µM (active),10.1 µM (active),inactive,–,inactive,inactive,inactive,–
O=C1CC[C@@H](C(=O)N2CSC[C@H]2C(=O)O)N1 ([pGlu]-[Thz]-OH),inactive,inactive,inactive,inactive,inactive,inactive,–,inactive,inactive,inactive
COC(F)(F)C(Cl)Cl,inactive,inactive,inactive,inactive,inactive,–,inactive,inactive,inactive,inactive
CCCCC/C=C\C/C=C\C/C=C\CCCCC(=O)O,inactive,inactive,inactive,inactive,inactive,–,–,inactive,–,–
CC(C)(C)NC[C@H](O)COc1ccccc1C1CCCC1,inactive,6.39 µM (active),10.1 µM (active),10.1 µM (active),inactive,–,–,inactive,–,–
O=S(O)CNc1ccc(S(=O)(=O)c2ccc(NCS(=O)O)cc2)cc1,inactive,inactive,inactive,inactive,inactive,–,–,inactive,–,–
